In PubChem BioAssay (NCI) one finds growth data, which are given here for twelve compounds.

Values joined by “and” are separate entries in the source; they are usually repeats but may differ in a detail not shown here. Identical values can stand only once. About 83,000 compounds went through this panel and 20% of them were active in at least one assay; those are over-represented in the sample as a whole.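 Compound tested at a single concentration for 48 hours in 96-well plates; a percent growth value below 10 was scored as active.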 Active and inactive are the calls of the source.

Holding throughout (assay): NCI-60 one-dose screen, 48 h (100 = growth as untreated, 0 = no growth, -100 = all killed)
The test system of one test is NCI-H23 lung. As to conditions: 10 µM unless noted.
Another test has as its system NCI-H226 lung. As to conditions: 10 µM unless noted.
The subject of a further test is NCI-H322M lung. Particulars: 10 µM unless noted.
In the next test the test system is HOP-62 NSCLC. Particulars: 10 µM unless noted.
For a further test, the system named is NCI-H460 lung. Particulars: 10 µM unless noted.
For the next test, the system named is HOP-92 NSCLC. As to conditions: 10 µM.
Another test has as its system NCI-H522 lung. Particulars: 10 µM.
The test system of the next test is A549/ATCC NSCLC. As to conditions: 10 µM unless noted.
The next test relates to 786-0 renal. As to conditions: 10 µM unless noted.
In the next test the test system is COLO 205 colon. As to conditions: 10 µM unless noted.

Turning to `C/C(=C\c1ccccc1)c1ccccn1`, the growth was 107% (inactive) in the test with NCI-H23 lung; 90.9% (inactive) in the test on NCI-H226 lung; 96.8% (inactive) in the test on NCI-H322M lung; 105% (inactive) in the test on HOP-62 NSCLC; 105% (inactive) in the test with NCI-H460 lung; 105% (inactive) in the test on HOP-92 NSCLC. Moreover, the growth was 109% (inactive) with NCI-H522 lung, 115% (inactive) in the test with A549/ATCC NSCLC, 104% (inactive) in the test with 786-0 renal and 114% (inactive) with COLO 205 colon.
As to `CC1=C/C(O)CC(=O)Cc2nc(co2)C(=O)N2CCC=C2C(=O)OC(C(C)C)C(C)/C=C\C(=O)NC/C=C\1` (stereo not drawn), the growth is 78.7% (inactive) in the test on NCI-H23 lung; 82.9% (inactive) in the test with NCI-H226 lung; 102% (inactive) in the test with NCI-H322M lung; 88.7% (inactive) with HOP-92 NSCLC; 21.8% (inactive) in the test with NCI-H522 lung; 2.53% (active) in the test with 786-0 renal. Also, the growth in the test on COLO 205 colon is 74.3% (inactive).
Regarding `Cc1ccc(S(=O)(=O)c2ccccc2)cc1`, the growth with NCI-H23 lung was 54.5% (inactive); in the test with NCI-H226 lung it was 85.6% (inactive); in the test with NCI-H322M lung, 57.1% (inactive); in the test with HOP-62 NSCLC, 44.2% (inactive); in the test with NCI-H460 lung it was 20.7% (inactive); in the test with HOP-92 NSCLC, 58.7% (inactive). The growth in the test with A549/ATCC NSCLC is 41.7% (inactive).
Turning to `CC1CCC2(C(=O)O)CCC3(C)C(=CCC4C5(C)CCC(O)C(C)(C)C5CCC43C)C2C1C` (stereo not drawn), the growth in the test with NCI-H23 lung was 91.9% (inactive) and 88.2% (inactive); with NCI-H226 lung it was 67.9% (inactive) and 98% (inactive); with NCI-H322M lung, 67.3% (inactive) and 92.7% (inactive); in the test on HOP-62 NSCLC, 5.46% (active) and 102% (inactive); with NCI-H460 lung, 44.5% (inactive) and 89.9% (inactive); in the test with HOP-92 NSCLC, 42.5% (inactive) and 65.8% (inactive). In addition, the growth in the test with NCI-H522 lung is 31.1% (inactive) and 84.1% (inactive); in the test with 786-0 renal, -31.3% (active) and 76.1% (inactive).
Consider `COc1ccc(N/C=C/C2=[N+](C)c3ccccc3C2(C)C)c(OC)c1`, for which the growth with NCI-H23 lung was 79.8% (inactive); with NCI-H226 lung, 83% (inactive); in the test on NCI-H322M lung, 102% (inactive); in the test on HOP-62 NSCLC it was 92.7% (inactive); in the test with HOP-92 NSCLC, 69.5% (inactive); in the test on NCI-H522 lung, 89.9% (inactive). Besides, the growth with 786-0 renal is 88.9% (inactive).
In the case of `CN(C)CC1CCCCCC(CN(C)C)C1=O` (stereo not drawn), the growth in the test with NCI-H23 lung is 97.2% (inactive); in the test on NCI-H226 lung, 91.4% (inactive); in the test on NCI-H322M lung it was 116% (inactive); with HOP-62 NSCLC it was 113% (inactive); with HOP-92 NSCLC, 73.2% (inactive); in the test on NCI-H522 lung it was -42.8% (active). In addition, the growth was 106% (inactive) with A549/ATCC NSCLC, 89.6% (inactive) in the test with 786-0 renal and -80.9% (active) with COLO 205 colon.
In the case of `NN1CCOC(c2ccccc2)C1` (stereo not drawn), the growth with NCI-H23 lung was 104% (inactive); in the test on NCI-H226 lung, 99.4% (inactive); with NCI-H322M lung, 97.7% (inactive); in the test with HOP-62 NSCLC, 99.6% (inactive); in the test on NCI-H522 lung it was 125% (inactive); in the test on A549/ATCC NSCLC, 104% (inactive). For the same compound, the growth with 786-0 renal was 103% (inactive).
For the compound `Nc1nc(N)c2[nH]cnc2n1`, the growth in the test on NCI-H23 lung is 88.6% (inactive); with NCI-H226 lung, 102% (inactive); in the test with NCI-H322M lung, 111% (inactive); in the test on HOP-62 NSCLC it was 88.7% (inactive); with NCI-H460 lung, 96.2% (inactive); with HOP-92 NSCLC, 78.5% (inactive). Besides, the growth is 50.6% (inactive) in the test with NCI-H522 lung, 80.2% (inactive) in the test on A549/ATCC NSCLC, 91.8% (inactive) in the test with 786-0 renal and 97.6% (inactive) with COLO 205 colon.
Take `CC(=O)OCC1OC(OC(C)=O)C(OC(C)=O)C(OC(C)=O)C1OC(C)=O` (stereo not drawn): the growth in the test with NCI-H23 lung was 107% (inactive) and 95.6% (inactive); with NCI-H226 lung it was 94.9% (inactive) and 99.6% (inactive); in the test with NCI-H322M lung it was 111% (inactive) and 101% (inactive); in the test on HOP-62 NSCLC, 83.4% (inactive); with HOP-92 NSCLC, 102% (inactive) and 98.9% (inactive); with NCI-H522 lung it was 103% (inactive). In the test on 786-0 renal, the growth is 102% (inactive) and 106% (inactive).
On to `CC(=O)OC(C)C(=O)NCC(C)O` (stereo not drawn), for which the growth is 100% (inactive) in the test on NCI-H23 lung; 90.7% (inactive) with NCI-H322M lung; 100% (inactive) in the test with HOP-62 NSCLC; 98.2% (inactive) in the test on NCI-H460 lung; 98% (inactive) with HOP-92 NSCLC; 109% (inactive) with NCI-H522 lung. Moreover, the growth in the test on 786-0 renal is 94.9% (inactive); in the test with COLO 205 colon, 107% (inactive).
For `C#CCOC(=O)Nc1ccccc1`, the growth with NCI-H23 lung was 98.9% (inactive); with NCI-H226 lung it was 108% (inactive); in the test on NCI-H322M lung, 106% (inactive); with HOP-62 NSCLC it was 113% (inactive); with NCI-H460 lung, 103% (inactive); in the test with HOP-92 NSCLC, 102% (inactive). Moreover, the growth in the test on NCI-H522 lung was 101% (inactive); with A549/ATCC NSCLC it was 97.4% (inactive); in the test with 786-0 renal it was 94.7% (inactive).
Regarding `CC(C)NC(=O)N/C=C(\C#N)C(N)=O`, the growth in the test with NCI-H23 lung was 92.7% (inactive); with NCI-H226 lung, 97.5% (inactive); in the test with NCI-H322M lung it was 99.5% (inactive); with HOP-62 NSCLC, 88.2% (inactive); with NCI-H460 lung, 91.1% (inactive); with HOP-92 NSCLC, 96.6% (inactive). In addition, the growth is 87.2% (inactive) in the test on NCI-H522 lung, 111% (inactive) in the test on A549/ATCC NSCLC and 99% (inactive) with 786-0 renal.
